# Laboratory results from the supplement of paper PMC8728848.
# About 410 targets per protein were measured; listed, in parts, are those with the strongest signals and a random draw of the rest.
# B1: CVNH3T (Magnaporthe grisea) (protein)
# chain: GSHIGPYGNYAGNFSGSSRDICLDGARLRAECRRGDGGYSTSVIDLNRYLSNDNGHFRWVSGGGGGGGTATVTVQQGDTLRDIGRRFDCDFHEIARRNNIQNEDLIYPGQVLQVPTKGGSGGGAGNFWDSARDVRLVDGGKVLEAELRYSGGWNRSRIYLDEHIGNRNGELIHC
# Assays:
# Test in all cases: glycan array binding signal (z-score within array); higher = stronger binding
# Details in all cases: glycan notation: IUPAC condensed, linker removed
# Fuc(a1-2)Gal = biological target: Fuc(a1-2)Gal
# Outline: (§1)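 Negative Z-scores can be read as non-binding. The Z-score is calculated within each array and then averaged across arrays of one protein sequence at different concentrations or buffers and across linkers. Arrays, 3228 in all, were curated from the Consortium for Functional Glycomics database and kept only where the protein sequence was available.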
# [1] = biological target: Fuc(a1-2)[Gal(a1-3)]Gal(b1-4)GlcNAc
# Outline: as §1
# [2] = biological target: Fuc(a1-2)[Gal(a1-3)]Gal(b1-4)[Fuc(a1-3)]GlcNAc
# Outline: as §1
# Gal(a1-4)Gal(b1-4)GalNAc = biological target: Gal(a1-4)Gal(b1-4)GalNAc
# Outline: as §1
# Gal(b1-2)Gal = biological target: Gal(b1-2)Gal
# Outline: as §1
# [3] = biological target: Gal(b1-3)GalNAc(b1-3)Gal(a1-4)Gal(b1-4)Glc
# Outline: as §1
# Gal(b1-4)Glc6S = biological target: Gal(b1-4)Glc6S
# Outline: as §1
# [4] = biological target: GlcNAc(a1-3)Gal(b1-4)GlcNAc
# Outline: as §1
# [5] = biological target: GlcNAc(b1-2)Gal(b1-3)GlcNAc
# Outline: as §1
# [6] = biological target: GlcNAc(b1-3)[GlcNAc(b1-6)]GlcNAc
# Outline: as §1
# [7] = biological target: GlcNAc(b1-4)Gal(b1-4)GlcNAc
# Outline: as §1
# [8] = biological target: GlcNAc(b1-4)GlcNAc(b1-4)GlcNAc(b1-4)GlcNAc(b1-4)GlcNAc
# Outline: as §1
# [9] = biological target: Man(a1-3)[Man(a1-6)]Man(a1-6)[Man(a1-3)]Man(b1-4)GlcNAc(b1-4)GlcNAc
# Outline: as §1
# [10] = biological target: Neu5Ac(a2-3)Gal(b1-3)GalNAc(b1-3)Gal(a1-4)Gal(b1-4)Glc
# Outline: as §1
# [11] = biological target: Neu5Ac(a2-3)Gal(b1-3)GlcNAc
# Outline: as §1
# [12] = biological target: Neu5Ac(a2-3)Gal6S(b1-4)[Fuc(a1-3)]GlcNAc
# Outline: as §1
# Neu5Ac(a2-6)GalNAc = biological target: Neu5Ac(a2-6)GalNAc
# Outline: as §1
# [13] = biological target: Neu5Gc(a2-3)Gal(b1-3)[Fuc(a1-4)]GlcNAc
# Outline: as §1
binder,measurement,setting,value
B1,glycan array binding signal (z-score),Fuc(a1-2)Gal,-0.223
same,glycan array binding signal (z-score),[1],-0.23
same,glycan array binding signal (z-score),[2],-0.226
same,glycan array binding signal (z-score),Gal(a1-4)Gal(b1-4)GalNAc,5.47
same,glycan array binding signal (z-score),Gal(b1-2)Gal,-0.185
same,glycan array binding signal (z-score),[3],6.38
same,glycan array binding signal (z-score),Gal(b1-4)Glc6S,-0.229
same,glycan array binding signal (z-score),[4],-0.239
same,glycan array binding signal (z-score),[5],-0.233
same,glycan array binding signal (z-score),[6],-0.222
same,glycan array binding signal (z-score),[7],-0.22
same,glycan array binding signal (z-score),[8],5.39
same,glycan array binding signal (z-score),[9],-0.23
same,glycan array binding signal (z-score),[10],6.23
same,glycan array binding signal (z-score),[11],-0.152
same,glycan array binding signal (z-score),[12],-0.226
same,glycan array binding signal (z-score),Neu5Ac(a2-6)GalNAc,-0.209
same,glycan array binding signal (z-score),[13],-0.175
